Data on ten molecules can be found in ChEMBL document CHEMBL3988442, “University of Dundee, Small-Polar-MMV Screening Library” (2021).

For some assays here: Entries with a potency or affinity are not part of this list.

Common to all, as to set-up: scale not given: direction of the effect not stated beside the values
Assay [1] addresses Protein translocase subunit SecA (Escherichia coli (strain K12)) (UniProt P10408). The assay can be described thus: Assay to Identify E. coli SecA ATPase Inhibitors. Conditions: 30 µM. Format: functional.
The target in assay [2] is T1, Ubiquitin-activating enzyme e1, putative (Leishmania donovani (strain BPK282A1)) (UniProt E9BSI1).
T1 sequence (whole entry): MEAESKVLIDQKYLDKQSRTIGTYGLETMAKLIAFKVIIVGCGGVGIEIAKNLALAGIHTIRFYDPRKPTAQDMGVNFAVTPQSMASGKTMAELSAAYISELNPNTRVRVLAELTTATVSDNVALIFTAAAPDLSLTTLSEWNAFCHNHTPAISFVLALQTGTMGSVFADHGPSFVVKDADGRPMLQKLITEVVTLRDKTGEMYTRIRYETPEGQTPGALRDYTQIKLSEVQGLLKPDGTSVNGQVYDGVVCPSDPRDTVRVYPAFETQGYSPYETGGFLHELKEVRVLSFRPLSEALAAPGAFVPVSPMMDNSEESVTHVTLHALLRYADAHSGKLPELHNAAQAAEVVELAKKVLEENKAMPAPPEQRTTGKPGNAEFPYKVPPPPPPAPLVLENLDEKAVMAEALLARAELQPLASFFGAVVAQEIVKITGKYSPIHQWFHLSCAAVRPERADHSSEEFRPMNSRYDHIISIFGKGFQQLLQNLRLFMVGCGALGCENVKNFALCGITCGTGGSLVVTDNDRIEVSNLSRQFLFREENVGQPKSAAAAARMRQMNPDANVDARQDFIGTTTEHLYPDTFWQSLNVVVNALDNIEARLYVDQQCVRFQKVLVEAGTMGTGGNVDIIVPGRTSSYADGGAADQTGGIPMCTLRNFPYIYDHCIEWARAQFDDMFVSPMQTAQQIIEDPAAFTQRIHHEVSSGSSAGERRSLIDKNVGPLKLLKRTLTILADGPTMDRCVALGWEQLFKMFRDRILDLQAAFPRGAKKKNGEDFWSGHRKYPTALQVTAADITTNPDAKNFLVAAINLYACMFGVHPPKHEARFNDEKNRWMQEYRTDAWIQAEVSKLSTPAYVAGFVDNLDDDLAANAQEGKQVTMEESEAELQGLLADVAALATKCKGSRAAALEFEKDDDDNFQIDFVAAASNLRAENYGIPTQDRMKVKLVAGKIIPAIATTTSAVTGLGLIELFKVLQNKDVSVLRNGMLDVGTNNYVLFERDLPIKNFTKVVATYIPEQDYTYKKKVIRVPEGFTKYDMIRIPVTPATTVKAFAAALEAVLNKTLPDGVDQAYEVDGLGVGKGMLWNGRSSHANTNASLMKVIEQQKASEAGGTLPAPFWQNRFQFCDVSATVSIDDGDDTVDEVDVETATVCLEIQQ
The assay can be described thus: Leishmania donovani Ubiquitin Activating Enzyme (LdE1). It counts as functional. Conditions: 30 µM.

Assay [3] concerns the target AMP-activated protein kinase, AMPK (Homo sapiens) (UniProt P54646+O43741+P54619+Q9UGJ0+Q9Y478+Q13131+Q9UGI9). The assay can be described thus: AMP-dependent Kinase enzyme assay. An in vitro enzyme assay that detects ADP turnover that is directly proportional to AMPK activity. This uses naive AMPK that is activated during the assay with MK-8722. It counts as functional. Conditions: 30 µM.

Assay [4] addresses Sialic acid-binding Ig-like lectin 9 (Homo sapiens) (UniProt Q9Y336). Put plainly: Hs-Siglec9 ALPHAscreen SOP 20170721. Conditions: 10 µM. Background: Alpha assays give light when donor and acceptor beads are brought close together.
For a further assay, the system named is Trypanosoma cruzi. Put plainly: Trypanosoma cruzi phosphomannomutase and mannose-1-phosphate guanylyltransferase assay. Format: functional. The note with it: 10 µM.
In assay [5] the target is T2, Arginase-2, mitochondrial (Homo sapiens) (UniProt P78540).
T2 sequence (whole entry): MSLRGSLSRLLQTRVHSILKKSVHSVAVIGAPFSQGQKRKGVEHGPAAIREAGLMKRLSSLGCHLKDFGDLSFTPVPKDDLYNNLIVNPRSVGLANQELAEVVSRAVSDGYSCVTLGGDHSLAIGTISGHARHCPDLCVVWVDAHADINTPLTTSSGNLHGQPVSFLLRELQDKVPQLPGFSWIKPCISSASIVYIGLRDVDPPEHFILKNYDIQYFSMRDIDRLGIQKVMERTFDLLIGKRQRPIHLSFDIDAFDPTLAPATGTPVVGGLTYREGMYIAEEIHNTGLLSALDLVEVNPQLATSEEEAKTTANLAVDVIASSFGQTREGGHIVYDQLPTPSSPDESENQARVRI
Put plainly: in vitro enzyme assay to detect the production of urea directly proportional to the activity of Arginase II. Note: in the data most compounds retested in dose-response had high values. Format: functional. The note with it: 33.3 µM.

Assay [6] deals with T3, Proteasome subunit beta (Trypanosoma cruzi) (UniProt O96673).
T3 sequence (whole entry): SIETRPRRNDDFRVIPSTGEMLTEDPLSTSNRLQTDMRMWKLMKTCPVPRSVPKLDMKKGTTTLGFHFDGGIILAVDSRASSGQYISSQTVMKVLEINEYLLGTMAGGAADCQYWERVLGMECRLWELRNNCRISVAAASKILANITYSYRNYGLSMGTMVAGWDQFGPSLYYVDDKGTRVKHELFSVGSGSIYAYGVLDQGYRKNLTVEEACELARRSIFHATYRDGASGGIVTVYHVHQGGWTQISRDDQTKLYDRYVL
Put plainly: Trypanosoma cruzi proteasome chymotrypsin-like activity (TcProtChymo) assay. Note: in the data most compounds retested in dose-response had high values. Format: functional. Conditions: 9.37 µM.

For the next assay, the species on record is Homo sapiens. Put plainly: To identify inhibition of the IFN signalling (Jak-Stat) pathway via expression of an eGFP reporter gene under the control of an IFN-stimulated response element (ISRE) containing MxA promoter. Format: functional. Conditions: 30 µM.
Assay [7] addresses T4, Tyrosyl-tRNA synthetase, putative (Trypanosoma cruzi (strain CL Brener)) (UniProt Q4DSP6).
T4 sequence (whole entry): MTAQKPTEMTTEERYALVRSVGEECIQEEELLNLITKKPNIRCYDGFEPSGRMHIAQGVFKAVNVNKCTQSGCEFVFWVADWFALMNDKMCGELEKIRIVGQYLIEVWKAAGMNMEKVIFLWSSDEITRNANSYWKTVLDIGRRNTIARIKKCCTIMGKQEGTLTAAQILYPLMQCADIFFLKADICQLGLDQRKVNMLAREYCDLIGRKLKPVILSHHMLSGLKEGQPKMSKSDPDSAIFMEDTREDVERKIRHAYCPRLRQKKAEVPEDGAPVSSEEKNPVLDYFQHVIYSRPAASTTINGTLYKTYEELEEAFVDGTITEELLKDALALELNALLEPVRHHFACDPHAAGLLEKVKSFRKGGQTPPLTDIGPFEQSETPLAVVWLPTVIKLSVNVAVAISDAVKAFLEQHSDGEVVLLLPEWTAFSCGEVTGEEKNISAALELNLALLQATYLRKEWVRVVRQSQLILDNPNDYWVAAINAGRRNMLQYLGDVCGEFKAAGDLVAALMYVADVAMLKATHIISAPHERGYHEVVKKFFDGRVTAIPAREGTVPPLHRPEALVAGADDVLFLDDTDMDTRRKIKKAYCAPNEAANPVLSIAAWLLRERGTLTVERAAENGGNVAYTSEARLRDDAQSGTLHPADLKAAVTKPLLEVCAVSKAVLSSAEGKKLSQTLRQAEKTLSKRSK
The assay can be described thus: Trypanosoma cruzi tyrosyl tRNA synthetase (TcYRS) _High Tyrosine SOP. Note: in the data most compounds retested in dose-response had high values. It counts as functional. The note with it: 30 µM.

For assay [8], the target named is T4, Tyrosyl-tRNA synthetase, putative (Trypanosoma cruzi (strain CL Brener)). The assay can be described thus: Trypanosoma cruzi tyrosyl tRNA synthetase (TcYRS) SOP. Format: functional. The note with it: 30 µM.
Assay [9] deals with Chromo domain-containing protein 1 (Saccharomyces cerevisiae (strain ATCC 204508 / S288c) (Baker's yeast)) (UniProt P32657). Put plainly: ScCHD-1 Enzyme Inhibition Assay. Note: in the data most compounds retested in dose-response had high values. Format: functional. Conditions: 30 µM.
Chain of Chromo domain-containing protein 1 (Saccharomyces cerevisiae (strain ATCC 204508 / S288c) (Baker's yeast)) (P32657 whole entry, the tested form may be a part): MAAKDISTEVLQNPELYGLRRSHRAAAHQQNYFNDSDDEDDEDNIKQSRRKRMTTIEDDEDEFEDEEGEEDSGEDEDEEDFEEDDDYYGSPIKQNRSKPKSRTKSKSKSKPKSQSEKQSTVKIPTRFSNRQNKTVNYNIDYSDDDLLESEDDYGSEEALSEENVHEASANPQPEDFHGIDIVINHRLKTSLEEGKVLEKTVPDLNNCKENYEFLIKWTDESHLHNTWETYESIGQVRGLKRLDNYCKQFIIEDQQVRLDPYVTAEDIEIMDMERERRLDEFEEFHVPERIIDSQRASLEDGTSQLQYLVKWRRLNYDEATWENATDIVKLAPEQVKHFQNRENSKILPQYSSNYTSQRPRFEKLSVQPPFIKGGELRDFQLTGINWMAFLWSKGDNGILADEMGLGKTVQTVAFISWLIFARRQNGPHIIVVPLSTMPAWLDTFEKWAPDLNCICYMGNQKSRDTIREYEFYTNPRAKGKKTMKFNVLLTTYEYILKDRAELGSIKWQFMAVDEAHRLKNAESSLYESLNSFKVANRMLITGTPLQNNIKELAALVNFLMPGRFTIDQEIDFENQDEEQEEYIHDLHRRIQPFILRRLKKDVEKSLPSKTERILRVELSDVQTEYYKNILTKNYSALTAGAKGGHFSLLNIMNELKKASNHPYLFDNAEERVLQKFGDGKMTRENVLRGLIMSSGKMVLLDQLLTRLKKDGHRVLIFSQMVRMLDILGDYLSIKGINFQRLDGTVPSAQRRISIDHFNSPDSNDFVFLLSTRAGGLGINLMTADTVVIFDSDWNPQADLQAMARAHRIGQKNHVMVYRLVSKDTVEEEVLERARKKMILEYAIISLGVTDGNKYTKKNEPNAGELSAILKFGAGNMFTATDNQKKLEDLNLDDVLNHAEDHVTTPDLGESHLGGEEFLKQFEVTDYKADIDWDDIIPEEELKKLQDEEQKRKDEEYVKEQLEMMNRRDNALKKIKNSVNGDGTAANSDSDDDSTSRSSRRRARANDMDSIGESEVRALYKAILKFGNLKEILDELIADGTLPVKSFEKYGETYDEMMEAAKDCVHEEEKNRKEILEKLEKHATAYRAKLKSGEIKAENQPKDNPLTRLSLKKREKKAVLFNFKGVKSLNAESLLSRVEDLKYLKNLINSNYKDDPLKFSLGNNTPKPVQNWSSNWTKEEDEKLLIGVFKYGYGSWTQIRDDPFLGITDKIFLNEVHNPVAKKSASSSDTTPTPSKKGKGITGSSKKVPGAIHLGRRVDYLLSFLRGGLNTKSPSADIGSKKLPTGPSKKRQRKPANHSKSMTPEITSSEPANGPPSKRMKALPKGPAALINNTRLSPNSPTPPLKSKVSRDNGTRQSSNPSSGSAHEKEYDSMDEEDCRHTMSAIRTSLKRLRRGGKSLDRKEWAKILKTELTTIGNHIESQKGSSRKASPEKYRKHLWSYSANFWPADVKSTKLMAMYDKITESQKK

Chain of Protein translocase subunit SecA (Escherichia coli (strain K12)) (P10408 whole entry): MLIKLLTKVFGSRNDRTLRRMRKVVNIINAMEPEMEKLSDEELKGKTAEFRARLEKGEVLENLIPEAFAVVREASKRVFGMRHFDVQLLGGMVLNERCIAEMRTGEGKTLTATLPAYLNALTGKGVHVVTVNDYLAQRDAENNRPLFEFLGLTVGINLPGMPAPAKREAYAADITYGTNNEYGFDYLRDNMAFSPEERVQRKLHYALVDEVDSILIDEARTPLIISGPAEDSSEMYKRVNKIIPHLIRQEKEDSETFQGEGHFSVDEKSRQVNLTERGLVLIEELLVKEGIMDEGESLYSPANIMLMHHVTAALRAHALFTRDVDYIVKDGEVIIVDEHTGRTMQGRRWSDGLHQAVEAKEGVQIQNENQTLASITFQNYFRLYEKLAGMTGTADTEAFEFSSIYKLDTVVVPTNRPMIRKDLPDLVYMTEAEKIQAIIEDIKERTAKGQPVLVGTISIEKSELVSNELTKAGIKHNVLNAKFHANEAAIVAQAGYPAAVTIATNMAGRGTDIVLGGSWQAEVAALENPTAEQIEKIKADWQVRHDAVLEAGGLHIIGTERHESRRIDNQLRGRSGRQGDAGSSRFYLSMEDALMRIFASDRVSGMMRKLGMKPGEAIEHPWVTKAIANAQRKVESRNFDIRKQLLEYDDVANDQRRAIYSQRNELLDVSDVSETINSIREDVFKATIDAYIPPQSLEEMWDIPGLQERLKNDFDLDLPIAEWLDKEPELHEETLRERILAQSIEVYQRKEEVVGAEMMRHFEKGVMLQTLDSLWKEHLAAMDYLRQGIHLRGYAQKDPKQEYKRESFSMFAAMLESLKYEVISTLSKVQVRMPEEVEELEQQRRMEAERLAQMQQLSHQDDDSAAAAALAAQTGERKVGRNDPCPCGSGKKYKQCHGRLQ
Chain of Sialic acid-binding Ig-like lectin 9 (Homo sapiens) (Q9Y336 whole entry): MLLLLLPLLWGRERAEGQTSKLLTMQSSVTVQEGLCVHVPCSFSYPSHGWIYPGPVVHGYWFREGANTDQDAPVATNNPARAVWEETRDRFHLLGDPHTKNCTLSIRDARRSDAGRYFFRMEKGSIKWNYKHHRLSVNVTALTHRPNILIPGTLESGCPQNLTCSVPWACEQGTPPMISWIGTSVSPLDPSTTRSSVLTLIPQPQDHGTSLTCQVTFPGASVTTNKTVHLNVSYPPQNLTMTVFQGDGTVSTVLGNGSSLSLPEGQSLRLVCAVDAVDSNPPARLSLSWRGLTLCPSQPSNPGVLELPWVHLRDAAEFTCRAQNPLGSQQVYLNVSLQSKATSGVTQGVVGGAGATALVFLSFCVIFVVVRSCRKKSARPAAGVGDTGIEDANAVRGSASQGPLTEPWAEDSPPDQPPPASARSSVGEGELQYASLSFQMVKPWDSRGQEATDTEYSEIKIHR

`CC(C)CN1CCCn2nc(CNC(=O)CCCc3cn[nH]c3)cc2C1`: the Percent Effect in assay [1] is -4.55%; in assay [2] it was 2.67%; in assay [3], 1.75%; in [4], 9.18%; in the assay on Trypanosoma cruzi, 6.91%; in assay [5], -0.521%. Also, the Percent Effect was 10.8% in [6]; 0.658% in the assay listed under Homo sapiens; 6.01% in [7]; 11.1% in assay [8]; -7.73% in [9].

For `Cc1cc2n(n1)CC(CNCc1ccnc(-n3ccnc3C)c1)CN2` (stereo not given), the Percent Effect in assay [1] was -2.38%; in [2] it was 26.3%; in assay [3] it was -14.2%; in assay [4] it was -7.03%; in the assay with Trypanosoma cruzi, 7.52%; in assay [5], -4.98%. The Percent Effect in assay [6] is 22.9%; in the assay filed under Homo sapiens, 4.37%; in assay [7], 3.43%; in [8], 17.1%; in [9], -13.8%.

As for `COc1c(C2CCCN2C(=O)c2csc(C(C)C)n2)c(C)nn1C` (stereo not given), the Percent Effect was -5.84% in assay [1]; 5.2% in assay [2]; 2.93% in [3]; 11.7% in [4]; 0.187% in the assay on Trypanosoma cruzi; 1.07% in assay [5]. Further, the Percent Effect in [6] is -5.91%; in the assay filed under Homo sapiens it was 8.75%; in assay [7], 3.88%; in assay [8], 9.76%; in [9] it was 0.696%.

Regarding `COCCNS(=O)(=O)c1ccc2c(c1)CCN(C(=O)c1cncn1C)C2`, the Percent Effect in [1] was -1.62%; in [2], 6.94%; in [3], -17.1%; in assay [4] it was 2.73%; with Trypanosoma cruzi, -1.46%; in assay [5] it was 6.62%. In addition, the Percent Effect in assay [6] was 22.1%; in the assay filed under Homo sapiens it was 6.15%; in assay [7] it was 7.37%; in assay [8] it was 10.3%; in assay [9], -2.12%.

As to `Cc1nc(CCNC(=O)C2CC(=O)N(C(C)(C)C)C2)sc1C` (stereo not given), the Percent Effect is -4.83% in [1]; 0% in assay [2]; -1.25% in assay [3]; 5.84% in assay [4]; -1.19% in the assay on Trypanosoma cruzi; -3.59% in assay [5]. The Percent Effect in [6] is 8.82%; in the assay filed under Homo sapiens, -0.947%; in assay [7], 5.21%; in [8], 11.1%; in [9], -3.8%.

`Cc1ccc2c(ccn2CCC(=O)NC[C@@H]2CCCN3CCCC[C@H]23)c1`: the Percent Effect in assay [1] is -5.55%; in assay [2], 12%; in [3], -3.71%; in [4], 5.07%; in the assay on Trypanosoma cruzi, 4.71%; in assay [5], -6.87%. Also, the Percent Effect is 14.1% in assay [6]; -2.77% in the assay listed under Homo sapiens; 3.17% in assay [7]; 10.3% in [8]; -4.06% in assay [9].

For `Cc1cc(N2CCCN(C(=O)Cc3csc(C)n3)CC2)ccn1`, the Percent Effect in [1] was 0.872%; in assay [2] it was 5.41%; in [3], 0.202%; in assay [4], -1.96%; in the assay with Trypanosoma cruzi, -2.7%; in assay [5] it was 4.76%. For the same molecule, the Percent Effect in assay [6] is 20.2%; in the assay filed under Homo sapiens, 9.24%; in assay [7], 2.65%; in assay [8], 9.76%; in assay [9], -3.36%.

As to `CCOc1ncccc1NC(=O)N1CCc2ccccc2C1`, the Percent Effect in assay [1] was -2.4%; in assay [2] it was -5.41%; in [3] it was -19.1%; in [4] it was 3.06%; in the assay on Trypanosoma cruzi, -2.14%; in [5], 7.95%. Moreover, the Percent Effect in [6] was 0%; in the assay listed under Homo sapiens, -3.53%; in [7] it was -1.98%; in assay [8] it was -1.22%; in assay [9], 9.66%.

Regarding `NC(=O)CCN1CCC(C(=O)c2cc(F)ccc2F)CC1`, the Percent Effect is -1.09% in [1]; 7.89% in assay [2]; -2.87% in assay [3]; -1.51% in assay [4]; 3.21% with Trypanosoma cruzi; -5.92% in [5]. The Percent Effect in assay [6] is 0.671%; in the assay filed under Homo sapiens it was -0.792%; in assay [7], 3.19%; in assay [8] it was 2.6%; in assay [9], -16%.

As for `CCN(Cc1nc2c(cnn2C)c(=O)[nH]1)c1ccc(OC)c(OC)c1`, the Percent Effect in assay [1] was -2.86%; in assay [2], 24.1%; in assay [3], 14.9%; in [4], -0.321%; in the assay with Trypanosoma cruzi, 0.513%; in assay [5], -2.8%. The Percent Effect in assay [6] is 23.3%; in the assay filed under Homo sapiens, 27%; in assay [7], 9.38%; in assay [8], 20.2%; in [9] it was -22.5%.
